The test can be described thus: JC-1 mitochondrial signal, unstimulated MM1S myeloma – cell-based, JC-1 fluorescence, 24 h, 100 nL compound, profiling panel (AID 1170). Also: test concentration not given here. Particulars: MM1S mitochondrial potential, higher = more signal.
Take `CC(C)C[C@@H]1NC(=O)[C@H]2C[C@@H](C(=O)NCCCCCCN(C)C)[C@@H](c3ccc(O)cc3)N2C1=O`: the z-score is -0.601. The result for `CCN(CC)c1ccc(N2CC=CC34O[C@@H]5/C=C\CCC(C)OC(=O)C5[C@H]3C(=O)N(C(CO)C(C)C)[C@@H]4C2=O)cc1` (stereo partly specified) reads 1.01; that for `C=CCNC(=O)[C@H]1[C@@H]2C(=O)O[C@@H](c3ccccc3)[C@@H](c3ccccc3)N2[C@@H](c2ccccc2OCCO)[C@]12C(=O)Nc1ccc(C#CC3=CCCCC3)cc12`, -1.84.

In turn, `CCOC(=O)[C@H]1C/C=C/C[C@H](C(=O)OCC)C(=O)O[C@H]2[C@@H](OC)O[C@H](CO)[C@@H](OC(=O)Nc3cccc(F)c3)[C@@H]2OC1=O` registered a z-score of -1.99.

Consider `CCCC[C@H]1OB(O)C[C@H]2C1=C(COc1ccccc1)C[C@H]1C(=O)N(C)C(=O)[C@H]12`, for which the z-score came out at 0.35. Take `OC([C@@H]1CC(c2ccccc2)=NO1)[C@H]1CC(c2ccccc2)=NO1` (stereo partly specified): the z-score is 0.439. `CN(C)C(=O)[C@]1(Cc2ccccc2N=[N+]=[N-])N=C(c2ccc(OCCCO)cc2)O[C@@H]1c1ccccc1` came in with a z-score of -1.27. The result for `CCCCCN1CC=CC23O[C@@H]4/C=C\CCCOC(=O)C4[C@H]2C(=O)N(CCCO)[C@@H]3C1=O` (stereo partly specified) reads 0.286. For `CC(C)[C@@H](CO)NC(=O)[C@H]1[C@@H](c2ccccc2)N(c2ccccc2)O[C@@H]1C`, the z-score is -1.11. Compound `C=CC[C@@]1(C(=O)N(C)C)N=C(c2ccc(OCCCO)cc2)O[C@@H]1c1ccccc1N=[N+]=[N-]` yielded a z-score of -1.31. In turn, `C=C(C)C1C(=C)CN([C@H](CO)c2ccccc2)C1=O` (stereo partly specified) registered a z-score of -0.761.

For the origin of these results see PubChem BioAssay.
